Test results from PubChem BioAssay (Tox21).
Inconclusive results are not listed. Calls of active or inactive are those of the source. Unless noted, the call rests on the fitted dose curve; in most records, active means well fitted curve in the direction sought with a large enough effect in the repeat runs; inconclusive means weak or mixed curves; inactive means no such curve, though single readings can be large; an effect the other way counts as inactive or inconclusive.

Columns and labels:
[1] = qHTS assay to identify small molecule antagonists of the sonic hedgehog signaling (Shh) pathway (AID 1259369; calls by dose curve; further: nearly all actives have a fitted effect of over 45% in size)
In short: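 Cells are plated and held 4hr at 37 C, compounds (DMSO) are pinned in, conditioned medium is added to stimulate the pathway, and after 24hr luciferase reagent is added for 30min before luminescence is read.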

[2] = target: Estrogen receptor beta (Homo sapiens) (UniProt Q92731); experiment: qHTS assay to identify small molecule agonists of the estrogen receptor beta (ER-beta) signaling pathway (AID 1259377; active means well fitted activation curve with a large enough effect in the signal ratio in the repeat runs, not every such curve was filed as active; the % refers to the signal ratio)
In short: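 Read-out: beta-lactamase FRET fluorescence. Cell line: ER-beta-UAS-bla HEK293T in 2% charcoal-stripped FBS. Exposure: 16 hr at 37C. Substrate step: 2 h at room temperature.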

[3] = target: Estrogen receptor beta (Homo sapiens) (UniProt Q92731); experiment: qHTS assay to identify small molecule antagonists of the estrogen receptor beta (ER-beta) signaling pathway (AID 1259378; active means well fitted inhibition curve with a large enough effect in the signal ratio in the repeat runs, not every such curve was filed as active; the % refers to the signal ratio)
In short: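 Antagonist mode: compounds added to beta-lactamase reporter HEK293T ER-beta-UAS cells stimulated with E2 (1nM final), 16 hr at 37C. LiveBLAzer B/G FRET substrate, 2 hours room temperature, fluorescence read-out.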

[4] = qHTS assay to identify small molecule agonists of the androgen receptor (AR) signaling pathway in the presence of an antagonist - cell viability counter screen (AID 1259379);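 further: MDA-kb2 human breast cancer cells carrying an MMTV luciferase reporter; series mostly up to about 92 µM; nearly all actives have a fitted effect of over 25% in size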
In short: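 Cytotoxicity is assessed by CellTiter-Fluor in MDA-kb2 cells carrying an MMTV-driven luciferase reporter. Cells receive 3.0uM nilutamide plus compounds at 15 concentrations and incubate 16 hr at 37C without CO2 before fluorescence reading.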

[5] = qHTS assay to identify small molecule agonists of the estrogen receptor beta (ER-beta) signaling pathway - cell viability counter screen (AID 1259380); further: nearly all actives have a fitted effect of over 30% in size
In short: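 Cytotoxicity is measured in parallel with the reporter screen: after 16 hr compound exposure at 37C and a 2 hr LiveBLAzer step, CellTiter-Glo is added to the same ER-beta-UAS-bla HEK293T wells and luminescence read after 30 min.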

[6] = qHTS assay to identify small molecule antagonists of the estrogen receptor beta (ER-beta) signaling pathway - cell viability counter screen (AID 1259382);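 further: HEK293T cells carrying ER-beta-UAS-bla reporter stimulated with estradiol; series mostly up to about 92 µM; nearly all actives have a fitted effect of over 55% in size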
In short: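 Cytotoxicity counter screen multiplexed with the beta-lactamase antagonist assay: GripTite HEK293T ER-beta-bla cells were treated 16 hr with test chemicals in the presence of 1nM 17-beta-estradiol, and viability was measured by CellTiter-Glo.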

[7] = target: Estrogen receptor (Homo sapiens) (UniProt P03372); experiment: qHTS assay to identify small molecule agonists of the estrogen receptor alpha (ER-alpha) signaling pathway in the presence of an antagonist (AID 1259383; calls by dose curve; further: top concentration of the series differs between compounds; nearly all actives have a fitted effect of over 15% in size)
In short: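 Agonist-mode confirmation in the presence of the ER antagonist ICI-182,780 at 10.0nM final. Breast-derived VM7Luc4E2 reporter cells were exposed to compounds for 22hr, and ERE-driven luciferase was quantified by luminescence.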

[8] = qHTS assay to identify small molecule agonists of the estrogen receptor alpha (ER-alpha) signaling pathway in the presence of an antagonist - cell viability counter screen (AID 1259386);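 further: series mostly up to about 92 µM; cells exposed to compounds for 22 h at 37 °C before the viability read; nearly all actives have a fitted effect of over 30% in size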
In short: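 Cytotoxicity was measured in parallel with the ERE-luciferase agonist screen, in the same wells. The cells were VM7Luc4E2, which endogenously express ER-alpha, and treatment was with compounds plus 10.0nM ICI-182,780 for 22hr.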

[9] = target: Progesterone receptor (Homo sapiens) (UniProt P06401); experiment: qHTS assay to identify small molecule agonists of the progesterone receptor (PR) signaling pathway (AID 1346784; calls by dose curve; further: nearly all actives have a fitted effect of over 30% in size; further: potency means the concentration at half of the fitted maximal effect)
In short: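 Compounds were tested for PR agonism in HEK 293T cells bearing a beta-lactamase gene under UAS control. Treatment lasted 16 hr at 37C; signal came from fluorescence of a FRET substrate.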

[10] = target: Progesterone receptor (Homo sapiens) (UniProt P06401); experiment: qHTS assay to identify small molecule antagonists of the progesterone receptor (PR) signaling pathway (AID 1346795; active means well fitted inhibition curve with a large enough effect in the signal ratio in the repeat runs, not every such curve was filed as active; the % refers to the signal ratio)
In short: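 In HEK293T cells bearing the PR-UAS-bla reporter, compound effects on promegestone-driven (1 nM) beta-lactamase expression are assessed after 16 hr using a fluorescent FRET substrate incubated 2 hr at room temperature.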

[11] = qHTS assay to identify small molecule agonists of the progesterone receptor (PR) signaling pathway - cell viability counter screen (AID 1346799; calls by dose curve; further: nearly all actives have a fitted effect of over 45% in size)
In short: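 Here, 3,000 PR-UAS-bla HEK293T cells per well were treated with compounds for 16 hr after a 6 hr preincubation at 37C and 5% CO2; cell viability is the CellTiter-Glo luminescence signal.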

[12] = qHTS assay to identify small molecule antagonists of the TGF-beta/Smad signaling pathway - cell viability counter screen (AID 1346824); further: nearly all actives have a fitted effect of over 50% in size
In short: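 Cytotoxicity counter-screen run in the same wells as the beta-lactamase Smad reporter read: CellTiter-Glo luminescence after 30 min at room temperature. HEK 293T SBE-bla cells had 5 hr compound exposure at 37 C with TGF-beta1 (0.25 ng/mL stock).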

[13] = qHTS assay to identify small molecule agonists of the TGF-beta/Smad signaling pathway - cell viability counter screen (AID 1346829); further: top concentration of the series differs between compounds; nearly all actives have a fitted effect of over 45% in size
In short: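 Here the cytotoxicity of library compounds is measured in SBE-bla HEK 293T cells treated for 5 hr, using CellTiter-Glo added to wells already read for the beta-lactamase reporter.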

[14] = qHTS assay to identify small molecule agonists of the TGF-beta/Smad signaling pathway (AID 1346859; active means well fitted activation curve with a large enough effect in the signal ratio in the repeat runs, not every such curve was filed as active; the % refers to the signal ratio; further: series mostly up to about 77 µM)
In short: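 Each well held 4,000 SBE-bla HEK 293T cells incubated overnight before compound addition; 5 hr later the cleavable FRET substrate went on for 2 hr at room temperature, and fluorescence was read at two emissions.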

[15] = target: Thyrotropin-releasing hormone receptor (Homo sapiens) (UniProt P34981); experiment: qHTS assay to identify small molecule antagonists of the thyrotropin-releasing hormone receptor (TRHR) signaling pathway (AID 1346877; active means well fitted inhibition curve with a large enough effect in the repeat runs, not every such curve was filed as active; further: series mostly up to about 51 µM)
In short: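 Antagonism is measured as suppression of the calcium response to 1 nM TRH in TRHR-HEK293 cells that have been dye-loaded for 2 h at 37 °C after overnight plating. Each compound is tested at 15 concentrations in triplicate.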

[16] = target: Thyrotropin-releasing hormone receptor (Homo sapiens) (UniProt P34981); experiment: qHTS assay to identify small molecule agonists of the thyrotropin-releasing hormone receptor (TRHR) signaling pathway (AID 1346891; calls by dose curve; further: series mostly up to about 58 µM)
In short: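 Screening of agonists relied on calcium signalling in HEK293 cells expressing human TRHR: dye loading 2 h at 37 °C preceded compound addition and a 3-min fluorescence time course.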

[17] = target: Androgen receptor (Homo sapiens) (UniProt P10275); experiment: qHTS assay to identify small molecule agonists of the androgen receptor (AR) signaling pathway in the presence of an antagonist (AID 1259381; calls by dose curve; further: nearly all actives have a fitted effect of over 15% in size)
In short: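 Agonist-mode confirmation screen: human MDA-kb2 cells stably expressing luciferase under an MMTV promoter bearing AR and GR response elements, co-treated with 3.0uM nilutamide (final). Luminescence measured after 16hr compound incubation.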

[18] = qHTS assay to identify small molecule agonists or antagonists of the thyroid stimulating hormone receptor (TSHR) signaling pathway - wild type cell line counter screen (AID 1259384; calls by dose curve)
In short: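 Counter screen in untransfected Hek293: compounds (15-point titration, triplicate) plus phosphodiesterase inhibitor Ro20-1724 added after 18 h plating; 30 min RT. Intracellular cAMP via competitive d2/cryptate immunoassay, 1 h incubation.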

[19] = target: Thyrotropin receptor (Homo sapiens) (UniProt P16473); experiment: qHTS assay to identify small molecule antagonists of the thyroid stimulating hormone receptor (TSHR) signaling pathway (AID 1259385; calls by dose curve; further: nearly all actives have a fitted effect of over 20% in size)
In short: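 Antagonist mode: compound-treated TSHR-expressing HEK293 cells were stimulated with 1.5 ng/mL TSH (final) in presence of Ro20-1724 for 30 min at RT. HTRF cAMP detection after 1 h; each compound tested at 15 concentrations, triplicate.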

[20] = qHTS assay to identify small molecule antagonists of the progesterone receptor (PR) signaling pathway - cell viability counter screen (AID 1346798); further: series mostly up to about 92 µM; nearly all actives have a fitted effect of over 50% in size
In short: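 Following a 4 hr attachment, PR-UAS-bla HEK293T cells in charcoal-stripped FBS medium were exposed to compounds with R5020 for 16 hr; CellTiter-Glo was added and luminescence read after 30 min at room temperature.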

Measured: Potency

Sequence of Androgen receptor (Homo sapiens) (P10275 whole entry, looked up): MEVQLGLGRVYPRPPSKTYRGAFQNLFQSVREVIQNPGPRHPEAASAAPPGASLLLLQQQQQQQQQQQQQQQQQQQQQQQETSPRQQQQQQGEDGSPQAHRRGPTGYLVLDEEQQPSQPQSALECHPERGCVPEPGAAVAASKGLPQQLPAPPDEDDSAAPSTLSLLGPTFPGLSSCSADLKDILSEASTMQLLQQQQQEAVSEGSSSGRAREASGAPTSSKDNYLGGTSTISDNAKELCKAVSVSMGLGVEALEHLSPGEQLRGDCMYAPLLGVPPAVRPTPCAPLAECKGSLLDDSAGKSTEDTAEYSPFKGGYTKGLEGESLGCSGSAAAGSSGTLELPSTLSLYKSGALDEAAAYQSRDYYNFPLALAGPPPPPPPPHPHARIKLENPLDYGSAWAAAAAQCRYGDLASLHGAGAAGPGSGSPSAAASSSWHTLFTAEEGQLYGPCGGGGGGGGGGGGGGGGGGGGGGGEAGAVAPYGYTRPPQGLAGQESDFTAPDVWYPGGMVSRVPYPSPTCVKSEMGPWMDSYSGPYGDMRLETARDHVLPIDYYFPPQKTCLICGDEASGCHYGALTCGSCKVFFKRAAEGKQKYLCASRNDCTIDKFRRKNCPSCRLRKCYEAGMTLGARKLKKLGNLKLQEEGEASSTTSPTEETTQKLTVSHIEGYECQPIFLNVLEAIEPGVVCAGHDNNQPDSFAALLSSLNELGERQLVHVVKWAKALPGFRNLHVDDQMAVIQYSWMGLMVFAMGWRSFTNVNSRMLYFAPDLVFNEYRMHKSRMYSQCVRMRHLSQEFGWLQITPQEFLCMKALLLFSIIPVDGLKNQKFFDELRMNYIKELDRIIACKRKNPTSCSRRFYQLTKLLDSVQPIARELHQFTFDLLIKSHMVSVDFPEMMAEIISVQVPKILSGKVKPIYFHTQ
Sequence of Estrogen receptor beta (Homo sapiens) (Q92731 whole entry, looked up): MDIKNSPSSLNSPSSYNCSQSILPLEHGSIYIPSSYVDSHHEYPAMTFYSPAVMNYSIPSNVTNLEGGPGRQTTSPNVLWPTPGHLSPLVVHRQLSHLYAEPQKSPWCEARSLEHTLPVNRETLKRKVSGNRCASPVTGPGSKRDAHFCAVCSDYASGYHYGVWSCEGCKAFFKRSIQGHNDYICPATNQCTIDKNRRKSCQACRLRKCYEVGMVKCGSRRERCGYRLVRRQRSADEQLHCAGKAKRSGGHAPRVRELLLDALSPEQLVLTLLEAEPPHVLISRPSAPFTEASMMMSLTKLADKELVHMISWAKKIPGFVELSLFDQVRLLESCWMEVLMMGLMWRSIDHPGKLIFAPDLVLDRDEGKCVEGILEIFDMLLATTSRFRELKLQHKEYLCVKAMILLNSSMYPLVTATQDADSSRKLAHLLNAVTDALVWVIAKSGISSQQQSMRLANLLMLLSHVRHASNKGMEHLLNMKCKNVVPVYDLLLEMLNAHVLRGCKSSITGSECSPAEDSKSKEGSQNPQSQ
Sequence of Estrogen receptor (Homo sapiens) (P03372 whole entry, looked up): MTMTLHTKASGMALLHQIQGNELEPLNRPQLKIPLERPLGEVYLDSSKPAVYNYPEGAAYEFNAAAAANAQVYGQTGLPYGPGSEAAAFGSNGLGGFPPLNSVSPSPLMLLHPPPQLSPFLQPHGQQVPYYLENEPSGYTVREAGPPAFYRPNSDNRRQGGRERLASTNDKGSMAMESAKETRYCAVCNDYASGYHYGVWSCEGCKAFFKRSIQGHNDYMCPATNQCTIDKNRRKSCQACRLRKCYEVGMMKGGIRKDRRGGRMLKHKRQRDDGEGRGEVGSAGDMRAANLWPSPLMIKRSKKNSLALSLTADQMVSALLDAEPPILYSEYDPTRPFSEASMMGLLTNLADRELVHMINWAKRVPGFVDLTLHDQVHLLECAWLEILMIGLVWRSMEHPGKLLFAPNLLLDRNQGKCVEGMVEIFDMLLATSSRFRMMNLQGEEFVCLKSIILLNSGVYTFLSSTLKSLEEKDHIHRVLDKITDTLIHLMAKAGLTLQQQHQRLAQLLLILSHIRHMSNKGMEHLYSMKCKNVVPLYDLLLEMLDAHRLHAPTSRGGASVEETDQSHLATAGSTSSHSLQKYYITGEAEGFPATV
Sequence of Progesterone receptor (Homo sapiens) (P06401 whole entry, looked up): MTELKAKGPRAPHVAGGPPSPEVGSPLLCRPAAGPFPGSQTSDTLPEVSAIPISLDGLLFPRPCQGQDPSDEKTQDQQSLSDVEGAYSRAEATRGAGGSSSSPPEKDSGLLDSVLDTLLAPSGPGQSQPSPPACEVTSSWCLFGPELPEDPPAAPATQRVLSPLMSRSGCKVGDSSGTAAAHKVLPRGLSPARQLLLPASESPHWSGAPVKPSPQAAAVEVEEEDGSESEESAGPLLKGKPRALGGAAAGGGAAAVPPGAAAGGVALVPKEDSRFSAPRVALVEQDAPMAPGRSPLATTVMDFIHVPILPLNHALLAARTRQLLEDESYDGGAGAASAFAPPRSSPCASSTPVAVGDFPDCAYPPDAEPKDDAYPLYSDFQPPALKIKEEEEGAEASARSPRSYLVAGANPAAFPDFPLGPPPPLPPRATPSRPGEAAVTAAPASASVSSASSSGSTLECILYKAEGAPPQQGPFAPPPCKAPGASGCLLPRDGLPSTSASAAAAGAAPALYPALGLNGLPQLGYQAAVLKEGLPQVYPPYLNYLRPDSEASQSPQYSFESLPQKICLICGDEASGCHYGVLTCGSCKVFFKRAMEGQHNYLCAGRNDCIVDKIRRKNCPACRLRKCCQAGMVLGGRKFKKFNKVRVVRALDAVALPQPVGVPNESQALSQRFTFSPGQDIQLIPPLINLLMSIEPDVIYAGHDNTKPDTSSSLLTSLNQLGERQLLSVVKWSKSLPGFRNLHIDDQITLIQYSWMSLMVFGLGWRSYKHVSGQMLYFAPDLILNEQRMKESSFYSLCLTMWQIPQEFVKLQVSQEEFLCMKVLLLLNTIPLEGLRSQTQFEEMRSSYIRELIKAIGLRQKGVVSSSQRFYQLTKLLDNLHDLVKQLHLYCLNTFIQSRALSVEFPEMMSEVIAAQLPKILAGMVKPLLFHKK
Sequence of Thyrotropin receptor (Homo sapiens) (P16473 whole entry, looked up): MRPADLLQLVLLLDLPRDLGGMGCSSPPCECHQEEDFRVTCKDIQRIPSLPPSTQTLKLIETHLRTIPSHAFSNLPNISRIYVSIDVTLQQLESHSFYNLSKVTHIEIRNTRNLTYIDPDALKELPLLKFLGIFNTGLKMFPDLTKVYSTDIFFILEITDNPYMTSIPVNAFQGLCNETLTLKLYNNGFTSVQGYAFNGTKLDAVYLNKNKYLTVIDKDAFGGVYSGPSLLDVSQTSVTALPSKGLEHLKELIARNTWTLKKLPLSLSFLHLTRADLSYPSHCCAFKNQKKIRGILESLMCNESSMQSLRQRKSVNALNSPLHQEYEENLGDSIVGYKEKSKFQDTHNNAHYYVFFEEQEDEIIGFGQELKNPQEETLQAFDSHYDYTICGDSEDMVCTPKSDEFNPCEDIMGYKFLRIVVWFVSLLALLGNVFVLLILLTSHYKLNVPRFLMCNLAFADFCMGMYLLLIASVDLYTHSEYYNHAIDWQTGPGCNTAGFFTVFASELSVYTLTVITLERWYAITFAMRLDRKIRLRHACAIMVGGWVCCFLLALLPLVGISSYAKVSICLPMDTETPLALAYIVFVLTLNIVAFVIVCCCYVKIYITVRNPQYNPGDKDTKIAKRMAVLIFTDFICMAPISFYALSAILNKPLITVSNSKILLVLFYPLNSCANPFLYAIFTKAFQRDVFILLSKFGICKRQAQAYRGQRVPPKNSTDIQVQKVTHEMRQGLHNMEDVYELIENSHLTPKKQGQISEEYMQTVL
Sequence of Thyrotropin-releasing hormone receptor (Homo sapiens) (P34981 whole entry, looked up): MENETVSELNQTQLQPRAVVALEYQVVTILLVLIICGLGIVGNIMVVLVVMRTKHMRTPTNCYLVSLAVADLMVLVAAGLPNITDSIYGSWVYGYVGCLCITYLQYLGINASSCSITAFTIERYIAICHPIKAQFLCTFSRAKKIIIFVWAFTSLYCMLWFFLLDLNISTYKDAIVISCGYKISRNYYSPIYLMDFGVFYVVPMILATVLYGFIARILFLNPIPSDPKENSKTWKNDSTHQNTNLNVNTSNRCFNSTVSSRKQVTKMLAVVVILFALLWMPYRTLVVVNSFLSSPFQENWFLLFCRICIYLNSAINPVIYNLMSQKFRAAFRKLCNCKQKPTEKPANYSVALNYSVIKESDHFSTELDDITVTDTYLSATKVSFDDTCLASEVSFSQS

COc1ccc(S(=O)(=O)Nc2nnc(CC(C)C)s2)cc1
inactive: [1] | [2] | [3] | [4] | [5] | [6] | [7] | [8] | [9] | [10] | [11] | [12] | [13] | [14] | [15] | [16]

CCCS(=O)c1ccc2nc(NC(=O)OC)[nH]c2c1 (stereo not drawn)
inactive: [1] | [2] | [3] | [4] | [5] | [17] | [6] | [18] | [19] | [8] | [9] | [10] | [20] | [12] | [13] | [14] | [15] | [16]

CO[Si](C)(C)OC
inactive: [1] | [2] | [3] | [4] | [5] | [6] | [7] | [18] | [19] | [8] | [9] | [11] | [13] | [14] | [15] | [16]

COc1ccccc1N1CCN(CCCNc2cc(=O)n(C)c(=O)n2C)CC1
inactive: [1] | [2] | [3] | [4] | [5] | [6] | [7] | [18] | [19] | [8] | [9] | [10] | [20] | [11] | [12] | [13] | [14] | [15] | [16]

CN1CCN(c2c(F)cc3c(=O)c(C(=O)O)cn(CCF)c3c2F)CC1
inactive: [1] | [2] | [3] | [4] | [5] | [6] | [7] | [18] | [19] | [8] | [9] | [20] | [11] | [12] | [13] | [14] | [15] | [16]

Cc1ncc(CO)c(CN)c1O
inactive: [1] | [2] | [3] | [4] | [5] | [17] | [6] | [7] | [18] | [19] | [9] | [20] | [12] | [13] | [14] | [15] | [16]

O=C1N(c2ccccc2)c2ccccc2C1(Cc1ccncc1)Cc1ccncc1
inactive: [1] | [2] | [3] | [4] | [5] | [6] | [7] | [8] | [20] | [11] | [12] | [13] | [14] | [15] | [16]

CN1CCN(N)CC1
inactive: [1] | [2] | [3] | [4] | [5] | [17] | [6] | [7] | [18] | [19] | [9] | [20] | [11] | [12] | [13] | [14] | [15] | [16]

CO[C@@]1(NC(=O)CSCC#N)C(=O)N2C(C(=O)O)=C(CSc3nnnn3C)CS[C@@H]21
inactive: [1] | [2] | [3] | [4] | [5] | [6] | [7] | [9] | [20] | [11] | [12] | [13] | [14] | [15] | [16]

CC1(O)CSC(C)(O)CS1 (stereo not drawn)
inactive: [1] | [2] | [3] | [4] | [5] | [17] | [6] | [7] | [8] | [9] | [10] | [20] | [12] | [13] | [14] | [15] | [16]

C=CCCC=C
inactive: [1] | [2] | [3] | [4] | [5] | [6] | [7] | [18] | [19] | [8] | [20] | [11] | [12] | [13] | [14] | [15] | [16]
active: [9] 19.9 µM

CC(=O)Oc1cc(C(C)C)c(OCCN(C)C)cc1C
inactive: [1] | [2] | [3] | [4] | [5] | [6] | [18] | [19] | [8] | [9] | [10] | [20] | [11] | [12] | [13] | [14] | [15] | [16]

CCCCNCCCC
inactive: [1] | [2] | [3] | [4] | [5] | [6] | [18] | [19] | [8] | [9] | [10] | [20] | [12] | [13] | [14] | [15] | [16]

CCN(CC)CC1CCCCN1CC(=O)N1c2ccccc2C(=O)Nc2cccnc21 (stereo not drawn)
inactive: [1] | [2] | [3] | [4] | [5] | [6] | [7] | [18] | [19] | [8] | [9] | [10] | [20] | [11] | [12] | [13] | [14] | [15] | [16]

OCCN(CCO)CCN(CCO)CCO
inactive: [1] | [2] | [3] | [4] | [5] | [17] | [6] | [7] | [18] | [19] | [8] | [11] | [12] | [13] | [14] | [15] | [16]
